This is part of a sample that, as a whole, favours compounds with a hit. Of some 83,000 tested, about 20% had one in any assay.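 Single-concentration screen, 48 h exposure, 96-well plates. Endpoint: percent growth. Below 10 = active.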 A number with no mark means an inactive call. Activity calls are given as the source filed them.

Test systems include NCI-H23 lung; NCI-H226 lung; NCI-H322M lung; HOP-62 NSCLC; NCI-H460 lung; HOP-92 NSCLC; NCI-H522 lung; A549/ATCC NSCLC; 786-0 renal; COLO 205 colon; DU-145 prostate; K-562 leukemia; MALME-3M melanoma; MDA-MB-231 breast; RXF 393 renal; SF-268 CNS; SF-295 CNS; SF-539 CNS; UACC-257 melanoma; M14 melanoma.
What all share (test): NCI-60 one-dose screen, 48 h (100 = growth as untreated, 0 = no growth, -100 = all killed)
Holding throughout (conditions): 10 µM unless noted

Take `COc1ccc(C2[C@@H](c3ccccc3)C(=O)N2c2cc(OC)c(OC)c(OC)c2)cc1F` (stereo not given in full): the growth in the assay on NCI-H23 lung is 25.3%; in the assay with NCI-H226 lung, 66.6%; in the assay on NCI-H322M lung, 38.2%; with HOP-62 NSCLC, 19.1%; with NCI-H460 lung, 5.92% (active); in the assay with HOP-92 NSCLC it was 28.1%. Further, the growth was -34.2% (active) in the assay on NCI-H522 lung; 8.88% (active) in the assay on A549/ATCC NSCLC; 13.9% in the assay with 786-0 renal; -48.2% (active) in the assay with COLO 205 colon; 11% with DU-145 prostate; 5.35% (active) in the assay on K-562 leukemia. Moreover, the growth is 69.1% in the assay on MALME-3M melanoma; 32.3% in the assay with MDA-MB-231 breast; 13.5% in the assay on RXF 393 renal; 31.5% in the assay with SF-268 CNS; 0.875% (active) with SF-295 CNS; 14.8% with SF-539 CNS. The results for the growth in the assay on UACC-257 melanoma and with M14 melanoma were 20.8% and 4.59% (active), respectively.
On to `Fc1cc2[nH]ncc2c2c3c(c(-c4cn[nH]c4C(F)(F)F)nc12)CCCC3`, for which the growth is -12.2% (active) in the assay with NCI-H23 lung; 6.19% (active) in the assay on NCI-H226 lung; -0.0231% (active) with NCI-H322M lung; -1.79% (active) with HOP-62 NSCLC; 2.41% (active) in the assay with NCI-H460 lung; -71% (active) in the assay on HOP-92 NSCLC. For the same molecule, the growth in the assay on NCI-H522 lung was -24.2% (active); with A549/ATCC NSCLC, 2.17% (active); in the assay with 786-0 renal, 1.39% (active); in the assay on COLO 205 colon it was -45.6% (active); with DU-145 prostate, 5.47% (active); in the assay on K-562 leukemia it was -34.5% (active). In addition, the growth was 10.5% in the assay on MALME-3M melanoma; 7.95% (active) with MDA-MB-231 breast; -56.2% (active) in the assay with RXF 393 renal; 0.494% (active) in the assay with SF-268 CNS; 5.61% (active) in the assay with SF-295 CNS; -66.9% (active) in the assay on SF-539 CNS. Further, the growth was 2.49% (active) with UACC-257 melanoma and -2.16% (active) with M14 melanoma.
Regarding `O=C(c1cccc(N2CCOCC2)n1)c1c[nH]c2ccccc12`, the growth was 92.7% in the assay on NCI-H23 lung; 82.8% with NCI-H226 lung; 97% in the assay on NCI-H322M lung; 87.6% in the assay with HOP-62 NSCLC; 86.7% with NCI-H460 lung; 92.8% in the assay on HOP-92 NSCLC. In addition, the growth is 88.3% in the assay on NCI-H522 lung; 95.3% in the assay with A549/ATCC NSCLC; 98.7% in the assay with 786-0 renal; 107% in the assay on COLO 205 colon; 99.8% with DU-145 prostate; 103% with K-562 leukemia. The growth in the assay with MALME-3M melanoma is 95.1%; in the assay on MDA-MB-231 breast, 80.2%; in the assay with RXF 393 renal it was 99%; with SF-268 CNS it was 94.1%; with SF-295 CNS, 100%; with SF-539 CNS it was 88.9%. Moreover, the growth with UACC-257 melanoma is 87.7%; with M14 melanoma, 94.8%.
Turning to `CSc1nc2ccc(C)cc2cc1/C=C1/C=C(c2ccccc2)NC1=O`, the growth with NCI-H23 lung was 75.2%; in the assay with NCI-H226 lung it was 69.4%; in the assay on NCI-H322M lung, 65.8%; in the assay on HOP-62 NSCLC, 72.8%; with NCI-H460 lung, 19.2%; in the assay on HOP-92 NSCLC, 36.4%. The growth in the assay with NCI-H522 lung was 67.6%; in the assay on A549/ATCC NSCLC, 47.2%; in the assay on 786-0 renal it was 2.66% (active); with COLO 205 colon, 69.8%; with DU-145 prostate it was 47.4%; in the assay with K-562 leukemia it was 41.3%. For the same molecule, the growth in the assay with MALME-3M melanoma is 40.4%; in the assay on MDA-MB-231 breast it was 38.5%; in the assay on RXF 393 renal, 79.1%; in the assay with SF-268 CNS, 66.3%; with SF-295 CNS, 36.7%; in the assay with SF-539 CNS, 39.5%. The growth in the assay with UACC-257 melanoma was 80%; with M14 melanoma it was 64.1%.
As to `CCCCO[C@@H]1C=C2[C@H]3CC(C)(C)C(=O)C[C@]3(C(=O)O[C@@H]3O[C@H](CO[C@@H]4O[C@H](CO)[C@@H](OC5OC(C)C(O)C(O)C5O)[C@H](O)[C@H]4O)[C@@H](O)[C@H](O)[C@H]3O)CC[C@@]2(C)[C@]2(C)CC[C@H]3C(C)(C)C(=O)CC[C@]3(C)[C@@H]12` (stereo not given in full), the growth in the assay with NCI-H23 lung is 60.3%; with NCI-H226 lung, 45.6%; in the assay with NCI-H322M lung, 84.3%; in the assay on HOP-62 NSCLC, 76.1%; in the assay on NCI-H460 lung it was 91.8%; in the assay on HOP-92 NSCLC it was 2.25% (active). Also, the growth in the assay with NCI-H522 lung is 67.9%; in the assay on A549/ATCC NSCLC, 84.8%; in the assay with 786-0 renal it was 29.5%; in the assay with COLO 205 colon, 97.2%; with DU-145 prostate it was 97.9%; in the assay with K-562 leukemia it was 90.5%. Further, the growth in the assay with MALME-3M melanoma is 34.2%; in the assay with MDA-MB-231 breast it was 73.2%; in the assay with RXF 393 renal it was 63.2%; with SF-268 CNS, 47.2%; in the assay with SF-295 CNS it was 92.8%; with SF-539 CNS it was 60.1%. Further, the growth was 49.1% with UACC-257 melanoma and 40.5% in the assay with M14 melanoma.
`N#Cc1c(-c2ccc(Br)cc2)nc2c(N=Nc3ccc(S(N)(=O)=O)cc3)c(N)nn2c1N`: the growth was 63.7% in the assay on NCI-H23 lung; 66.2% with NCI-H226 lung; 74.7% with NCI-H322M lung; 52.2% with HOP-62 NSCLC; 37.1% in the assay with NCI-H460 lung; 31.5% with HOP-92 NSCLC. The growth with NCI-H522 lung is 38.6%; in the assay with A549/ATCC NSCLC it was 68.4%; with 786-0 renal it was 69.9%; in the assay on COLO 205 colon it was 25.5%; in the assay on DU-145 prostate, 33.2%; in the assay on K-562 leukemia it was 36.3%. In addition, the growth is 57.7% in the assay on MALME-3M melanoma; 41.2% in the assay with MDA-MB-231 breast; 42.2% in the assay with RXF 393 renal; 55.9% in the assay on SF-268 CNS; 61.9% with SF-295 CNS; 38.6% with SF-539 CNS. The growth with UACC-257 melanoma was 82.6%; in the assay on M14 melanoma, 41.4%.
Consider `O=C(NCCCCO)c1cncnc1Nc1ccc2c(ccn2Cc2cccc(F)c2)c1`, for which the growth was 97.6% with NCI-H23 lung; 100% in the assay on NCI-H226 lung; 72.9% in the assay with NCI-H322M lung; 94.4% with HOP-62 NSCLC; 101% with NCI-H460 lung; 92.1% in the assay with HOP-92 NSCLC. For the same molecule, the growth in the assay on NCI-H522 lung was 76.9%; with A549/ATCC NSCLC it was 84.4%; in the assay on 786-0 renal, 92.4%; in the assay on COLO 205 colon, 97.7%; in the assay with DU-145 prostate, 96.2%; with K-562 leukemia, 82.5%. Besides, the growth in the assay with MALME-3M melanoma was 93.9%; with MDA-MB-231 breast, 69.3%; with RXF 393 renal, 101%; in the assay with SF-268 CNS it was 99.3%; in the assay on SF-295 CNS, 97.6%; with SF-539 CNS, 94.4%. Further, the values for the growth in the assay with UACC-257 melanoma and with M14 melanoma were 96.7% and 89.9%, respectively.

The record behind these values is PubChem BioAssay (NCI).
